Screening results: PubChem BioAssay, several laboratories
tim23-1 inh: inhibits growth of tim23-1 mutant yeast | S. cerevisiae tim23-1 growth, BacTiter-Glo luminescence, 24 h | inhibition, % at 20 µM | 330,000 tested, 1.3% active | AID 463212;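 active means growth inhibition of the mutant yeast at or above 50%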;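 further: temperature-sensitive mutant grown at 25 °C; plate controls were DMSO-treated mutant yeast for no effect and medium wells lacking yeast for full effect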
SKKanGAS inh: SKKanGAS growth inhibition | 300,000 tested, 1.3% active | inhibition, % at 7.5 µM | AID 1662 | S. pyogenes SKKanGAS, kanamycin growth, BacTiter-Glo, 6 h;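 active means mean replicate score, as percent of positive control median, at least 50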;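 further: strain carries kanamycin resistance gene driven by streptokinase promoter and grows in 40 µg/ml kanamycin; loss of luminescence reflects streptokinase promoter inhibition or plain growth inhibition; 0% = median of DMSO wells and 100% = positive control at its reference dose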
TIM10 inh: inhibits growth of TIM10 yeast strain | S. cerevisiae TIM10 strain growth, BacTiter-Glo luminescence, 24 h | inhibition, % at 10 µM | 330,000 tested, 1.4% active;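 active means inhibition of 40% or more at the single tested concentration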;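 further: wild-type TIM10 isogenic control strain grown at permissive 25 °C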
NLRP3 yeast inh: NALP3 inhibition in yeast; AID 2825; inhibition, % at 10 µM; 330,000 tested, 0.39% active; Yeast reconstituted NLRP3/ASC/caspase-1, beta-gal luminescence, 24 h;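 active means inhibition of 50% or more; inactive means inhibition below 50%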;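 further: plate controls were induced DMSO wells for no effect and uninduced yeast grown without galactose for full effect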
tim10-1 inh: inhibits growth of tim10-1 mutant yeast; S. cerevisiae tim10-1 ts strain growth, BacTiter-Glo, 24 h; inhibition, % at 20 µM; 330,000 tested, 2.2% active;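 active means inhibition of at least 40%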;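 further: mutant grown at 25 °C; 0% = DMSO wells with yeast and 100% = wells holding no yeast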
PfHsp90 set2: inhibits growth of yeast expressing Plasmodium falciparum Hsp90. 310,000 tested, 0.32% active. inhibition, % at 9.4 µM. AID 504621. S. cerevisiae expressing PfHsp90, BacTiter-Glo ATP, 48 h; yeast lacking PDR1 and PDR3 efflux regulators;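 active means every replicate shows inhibition above about 80%, whatever the replicate mean, limit read from the data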;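 further: 0% = DMSO neutral controls and 100% = 20 µM radicicol positive controls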
tim10-1 conf: tim10-1 yeast growth inhibition, confirmed | S. cerevisiae tim10-1 ts strain growth, BacTiter-Glo, 24 h | shares compounds with tim10-1 inh | 7,400 tested, 56% active | inhibition, % at 20 µM;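 active means inhibition of yeast growth at or above a set limit in either of two repeat tests at 20 µM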;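 further: tim10-1 mutant grown at permissive 25 °C to find synthetic lethal compounds; 0% = DMSO yeast wells and 100% = medium wells without yeast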
tim10 confirm: confirmation of TIM10 yeast growth inhibitors; inhibition, % at 10 µM; 4,600 tested, 63% active; S. cerevisiae tim10 strain growth, BacTiter-Glo luminescence, 24 h; AID 463215; shares compounds with TIM10 inh;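 active means inhibition of yeast growth at or above a set limit in either of two replicates at 10 µM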;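 further: this counterscreen used the strain with wild-type TIM10; 0% = yeast with DMSO and 100% = medium wells lacking yeast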
tim23-1 confirm: tim23-1 yeast growth inhibition, confirmed | shares compounds with tim23-1 inh | S. cerevisiae tim23-1 growth, BacTiter-Glo luminescence, 24 h | inhibition, % at 20 µM | 4,400 tested, 83% active | AID 463218;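 active means inhibition above about 39% in either of two replicate wells at 20 µM, limit read from the data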;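 further: temperature-sensitive tim23-1 mutant grown at 25 °C; 0% = DMSO wells with yeast and 100% = medium wells without yeast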
Numbers without * were called inactive; x = not tested or not shown. Hits are enriched below; roughly 4.6% of the tested compounds scored in any of these assays.

SMILES | tim23-1 inh | SKKanGAS inh | TIM10 inh | NLRP3 yeast inh | tim10-1 inh | PfHsp90 set2 | tim10-1 conf | tim10 confirm | tim23-1 confirm
O=C(CCCN1C(=O)/C(=C\c2ccco2)SC1=S)Nc1ccc2ccccc2c1 | 78.5* | 7.4 | 39.0 | 44.0 | 44.4* | -21.0 | 39.2* | x | 70.2*
O=C(Oc1ccc(Br)cc1C(=S)N1CCOCC1)c1ccc([N+](=O)[O-])cc1[N+](=O)[O-] | 67.4* | 3.1 | 68.0* | 3.0 | 71.2* | -7.9 | 77.4* | 78.0* | 84.4*
COc1ccc(Oc2coc3cc(OC(=O)c4cccs4)ccc3c2=O)cc1 | -4.4 | -1.2 | 15.9 | -11.5 | 14.6 | -21.7 | x | x | x
O=C(c1cccs1)N(C(=O)c1cccs1)c1ccc(Br)cn1 | 75.3* | 13.2 | 63.3* | 36.5 | 41.6* | -7.9 | 30.9* | 50.2* | 62.0*
Cc1ccc(NS(=O)(=O)c2ccc(-c3cnc(C4CC4)o3)cc2)c(C)c1 | 51.5* | 3.2 | 0.5 | 0.6 | 53.1* | -3.1 | 17.1 | x | 37.8
COc1ccc(C)cc1S(=O)(=O)NCC(c1ccc2c(c1)OCO2)N1CCN(C)CC1 (stereo not drawn) | -24.4 | 7.8 | -0.8 | 12.3 | -14.0 | x | x | x | x
CCSc1ccccc1C(=O)n1nnc2ccccc21 | 58.6* | x | 39.4 | -23.4 | 54.6* | 7.8 | 48.9* | x | 70.3*
Cc1cc(C)c(S(=O)(=O)N2CCCCC2CCNC(=O)C(=O)NCc2cccnc2)c(C)c1 (stereo not drawn) | 20.7 | -4.0 | 6.3 | 15.2 | 17.1 | -0.1 | x | x | x
Oc1c(Cl)cc(Cl)cc1C=Nc1ccc2c(c1)OCCO2 | 77.2* | 5.0 | 46.7* | -1.7 | 46.5* | x | 29.4 | 31.9* | 80.7*
CC(C)(C)N(Cc1ccccc1)C(=O)COC(=O)c1ccc([N+](=O)[O-])o1 | 52.8* | x | 26.8 | 23.7 | 45.0* | -26.2 | 31.1 | x | 45.9*
Nc1cccc2c1C(=O)N(C(=O)/C=C/c1cccc(F)c1)C2=O | 81.9* | 2.6 | 50.2* | -11.0 | 69.4* | 0.9 | 59.3* | 39.5* | 86.7*
Cc1cc(C)cc(N=Cc2ccc([N+](=O)[O-])s2)c1 | 55.0* | 5.6 | 83.0* | 19.2 | 56.1* | 106.0* | 70.6* | 85.8* | 73.8*
O=C(NC(=S)Nc1ccc(Br)c(Cl)c1)C1CC1 | 62.2* | 19.1 | 24.8 | 23.6 | 43.5* | -25.6 | 22.0 | x | 53.8*
O=c1c2cc(Cl)ccc2nc(-c2ccccc2)n1O | 59.5* | 25.7 | 14.6 | 39.9 | 48.2* | 11.8 | 5.8 | x | 63.7*
CCOC(=O)C1CCN(C(=O)c2cc(C)n(C(C)(C)C)n2)CC1 | 6.2 | -4.8 | -15.0 | -9.8 | -12.2 | 14.2 | x | x | x
C/C(=N\NC(=O)c1c(Cl)cnn1C)c1ccc(NC(=O)c2ccncc2)cc1 | 6.4 | 0.9 | 0.3 | 2.4 | 18.1 | -0.1 | x | x | x
COc1ccc(NS(=O)(=O)c2ccc3c(c2)N(C(C)=O)CCO3)c(OC)c1 | -8.6 | 0.0 | -14.4 | 11.3 | 10.9 | -7.5 | x | x | x
Cc1cccc(/C(N)=N/OC(=O)CCCc2ccccc2)c1 | 59.5* | 7.7 | 53.1* | 20.7 | 61.3* | -9.7 | 57.5* | 45.2* | 59.0*
CCOc1ccccc1C(=O)Oc1cc(C)[nH]c(=O)c1[N+](=O)[O-] | -4.6 | -0.5 | 7.1 | 16.4 | -18.1 | -8.2 | x | x | x
CCc1c(O)nc(SCc2ccccc2)n(C(C)CC)c1=O (stereo not drawn) | 51.7* | 14.3 | 37.0 | 2.5 | 40.7* | 13.4 | 44.8* | x | 47.8*
O=c1/c(=C/c2cccc3ccccc23)sc2ncnn12 | 68.7* | -0.3 | 16.0 | 3.1 | 46.2* | x | 18.9 | x | 73.6*
Cc1cc(C)c(NC(=O)C2CCCN2C(=O)NC2CCCCC2)c(C)c1 (stereo not drawn) | 17.2 | -1.1 | 5.0 | -13.8 | 18.4 | -2.6 | x | x | x
COc1cccc(C=O)c1OCCCOc1cccc2cccnc12 | 65.2* | -0.3 | 40.8* | 2.3 | 45.0* | -31.6 | 33.0* | 34.4* | 55.0*
CCOC(=O)CN1N=C(c2ccc(Cl)s2)CSC1=O | 24.1 | 3.2 | -2.5 | -30.2 | 13.4 | -32.1 | x | x | x
O=C(Oc1cccc(C(=S)N2CCOCC2)c1)c1ccc([N+](=O)[O-])cc1[N+](=O)[O-] | 78.4* | 1.0 | 84.1* | 16.4 | 83.9* | -0.2 | 84.2* | 90.2* | 86.8*
SMILES | tim23-1 inh | SKKanGAS inh | TIM10 inh | NLRP3 yeast inh | tim10-1 inh | PfHsp90 set2 | tim10-1 conf | tim10 confirm | tim23-1 confirm
CCOC(=O)N1CCN(S(=O)(=O)c2ccc(OC)c(C(=O)N3CCCCC3)c2)CC1 | 13.6 | 1.4 | -9.6 | 20.4 | 5.4 | 5.5 | x | x | x
O=C(NC(=S)Nc1ccccc1N1CCCCC1)c1ccco1 | 54.1* | -9.6 | 52.4* | -43.5 | 49.1* | -10.9 | 36.7* | -18.0 | 51.4*
CN(C)c1nc(N/N=C/c2ccccc2O)nc(Nc2ccc(F)cc2)n1 | 58.6* | 93.1* | 18.8 | 11.7 | 47.3* | 16.3 | 37.5* | x | 67.0*
Cc1cccc(OCC(=O)O/N=C(\N)c2ccc(Br)cc2)c1 | 16.0 | -17.5 | -10.3 | 22.2 | 3.3 | -6.5 | x | x | x
Oc1ccc(N=Nc2ccccc2)o1 | 68.1* | -0.4 | 18.0 | 32.4 | 67.0* | 9.2 | 67.0* | x | 74.6*
O=C(C[C@H]1C/C=C\CC[C@H](Cc2ccc(F)cc2)C(=O)O[C@H](c2ccccc2)CNC1=O)N[C@H](CO)Cc1ccccc1 | 6.0 | x | 2.0 | 16.8 | 12.5 | -4.5 | x | x | x
CCN1/C(=C/C(C)=C/c2sc3ccccc3[n+]2CC)Sc2ccccc21 | 82.3* | 100.5* | 78.9* | -6.5 | 80.2* | 71.6 | 75.5* | 88.0* | 81.5*
COc1cc(C(=O)N/N=C/c2cccc(Oc3ccccc3)c2)ccc1O | 34.3 | 22.9 | 17.0 | 13.0 | 27.1 | 5.1 | x | x | x
Cc1cc(C)n(-c2cc(C(C)(C)C)nc3c(-c4ccccc4)cnn23)n1 | 50.9* | 3.7 | 26.7 | 9.2 | 47.4* | -58.2 | 41.0* | x | 48.0*
O=C(O)C1CCCCC1C(=O)Nc1cc(C(F)(F)F)ccc1Cl (stereo not drawn) | 1.6 | 2.9 | 11.8 | 16.0 | 17.3 | 29.6 | x | x | x
Cn1c(N)c(C(=O)Nc2ccc(-c3ccccc3)cc2)sc1=S | 37.4 | 13.1 | 16.5 | 4.0 | 29.0 | -51.2 | x | x | x
O=C(NC12CC3CC(CC(C3)C1)C2)C12CC3CC(C1)CC(n1cnc(Cl)n1)(C3)C2 | 60.2* | -2.9 | 45.9* | 4.9 | 65.3* | 15.6 | 52.7* | 45.5* | 50.1*
